Only some compounds are listed: those with a hit (about 5.9% of all), similar ones and a draw of the others.
KB-V1 MDR tox: qHTS assay for MDR1-selective chemotherapeutics: Primary screen using the drug-selected MDR subline cells KB-V1; KB-V1 MDR cells viability, CellTiter-Glo, 72 h; Potency, µM (doses to about 46.1 µM), usual class: cytotoxic; 400,000 compounds, 3.4% hits; AID 1347076, 2019; also: % is scaled to controls: 0 for no effect and ±100 for the full control effect; nearly all actives have a fitted effect of over 60% in size
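Following 72 h at 37 degrees C with compound, KB-V1 cell viability was read by CellTiter-Glo luminescence, medium being phenol-red-free DMEM plus 10% FBS; concentration-response parameters came from normalized, curve-fitted qHTS data.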
ATXN2 expr inh: Primary qHTS for Inhibitors of ATXN expression | HEK-293 ATXN2-luciferase reporter, luminescence, 24 h | Potency, µM (top dose mostly 57 µM), for the others: top-dose activity change, negative = inhibition, actives largely listed as inhibitors | 360,000 compounds, 0.72% hits | AID 1745845, 2022; also: % is scaled to controls: 0 for no effect and ±100 for the full control effect; nearly all actives have a fitted effect of over 55% in size
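ATXN2-luciferase reporter cells (luciferase flanked by upstream and downstream ATXN2 gene portions) were treated 24 h at 37 °C with compounds at up to 57 uM. SteadyGlo luminescence gave expression; GF-AFC fluorescence gave viability.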
HepG2 tox: qHTS for Inhibitors of TGF-b: Cytotox Counterscreen; 410,000 compounds, 0.76% hits; AID 588856, 2011; HepG2 CAGA-GFP viability, ATP luminescence, 18 h; Potency, µM (series often up to 46.1 µM), inactives show top-dose activity change, negative = cytotoxicity, hits mostly cytotoxic
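CellTiter-Glo luminescence gave cytotoxicity after 18 hours at 37 degrees C. The cells were HepG2 CAGA-GFP in 1% FBS DMEM, stimulated with 500 pg/mL TGF-beta after compound addition. %Activity was normalised to no-cell wells (complete cell-killing) and DMSO (no toxicity), and curves were fitted and classified.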
KB-3-1 cytotox: qHTS assay for MDR1-selective chemotherapeutics: Primary screen using the parental adenocarcinoma cell KB-3-1; Potency, µM (titrated, usually from 46.1 µM), most hits filed as cytotoxic; KB-3-1 viability, CellTiter-Glo ATP luminescence, 72 h; 400,000 compounds, 1.4% hits; AID 1347075, 2019; also: % is scaled to controls: 0 for no effect and ±100 for the full control effect; nearly all actives have a fitted effect of over 60% in size
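Cytotoxicity in the drug-sensitive parental line KB-3-1 was scored as loss of CellTiter-Glo luminescence following 72 h incubation with compound. Values come from curve fitting of normalized concentration-response data.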
ATXN viability: Viability Counterscreen for Primary qHTS for Inhibitors of ATXN expression | S2 cells (HEK-293 line with an ATXN2-luciferase reporter) viability, CellTiter-Fluor protease fluorescence, 24 h | Potency, µM (highest dose often 56.7 µM), actives largely listed as cytotoxic | 400,000 compounds, 0.49% hits | AID 651635, 2014; also: nearly all actives have a fitted effect of over 40% in size
TGFb SMAD3 inh: qHTS for Inhibitors of TGF-b. HepG2 CAGA-GFP TGF-b/SMAD3 reporter, GFP fluorescence, 18 h; TGF-beta stimulated, 500 pg/mL final. 410,000 compounds, 1.2% hits. Potency, µM (top dose mostly 46.1 µM), inactives show top-dose activity, negative = inhibition, usual class: inhibitors. AID 588855, 2011; also: % is scaled to controls: 0 for no effect and ±100 for the full control effect; nearly all actives have a fitted effect of over 65% in size
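Per well, imaged GFP fluorescence of HEPG2 CAGA-GFP cells gives the signal; cells get compound, then TGF-beta (500 pg/mL final), 18 h at 37 degrees C; %Activity versus -TGF-beta and +DMSO controls.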
* marks the source's active call; other numbers are inactive results; i = inactive; ? = inconclusive; nt = no result shown; ! = a repeat was not active. Calls follow the shape of the dose curve; as a rule, active = well fitted curve in the direction sought with a large enough effect; inconclusive = small, poorly fitted or top-dose-only effect, or another doubt; inactive = no such curve, though single readings can be large; an effect the other way counts as inactive or inconclusive. Potency is read from the fitted curve at half-maximal effect.

SMILES	KB-V1 MDR tox	ATXN2 expr inh	HepG2 tox	KB-3-1 cytotox	ATXN viability	TGFb SMAD3 inh
Cc1ccn2c(NC3CCCCC3)c(-c3cccc(SC4CCCCC4)c3)nc2c1	?	?	-36.5%	?	?	?
COCCNC(=O)/C(C#N)=C\c1ccc(CNC(=O)C(=O)Nc2ccc(C)c(C)c2)o1	i	4.4%	8.1%	i	i	-3.9%
O=P(CCCCCCCCCP(=O)(c1ccccc1)c1ccccc1)(c1ccccc1)c1ccccc1	14.6µM*	25.1µM*	-98.5%	?	22.4µM*	?
Fc1c(F)c(F)c(N/N=C/c2c[nH]c3ccccc23)c(F)c1F	i	-22.9%	-32.2%	?	?	?
c1ccc2c(c1)C1=NCCN1c1ccccc1-2	11.6µM*	nt	-24.0%	?	i	10µM*
Cc1cnc(-n2ncc(C(=O)NCC3COCCO3)c2C2CC2)nc1-c1cccs1 (stereo not given)	nt	nt	nt	nt	i	nt
Clc1ccc2nc(C3CCCCC3)c(Cc3ccccc3)n2c1	i	5.1%	-10.8%	i	i	-19.6%
COc1cc2c(NC3CCN(C)CC3)nc(N3CCCN(C)CC3)nc2cc1OCC1CCCCN1 (stereo not given)	i	nt	-11.3%	?	nt	11.2µM*
Cc1ccc2nc(SCc3nc(-c4ccccc4C)no3)[nH]c2c1	?	-29.2%	-37.3%	i	i	?
O=C(NCc1ccccc1C(F)(F)F)c1cccc2c1C(=O)c1ccc(N3CCC(N4CCCCC4)CC3)cc1S2(=O)=O	?	28.2µM*	-40.6%	i	?	-7.9%
COc1ccc(NC(=O)CCc2c(C)nn(-c3ccc(N4CCCCC4)nn3)c2C)cc1Cl	nt	nt	-32.3%	nt	nt	?
CC1Oc2ccccc2N(CC(=O)Nc2ccc3c(c2)OCO3)C1=O (stereo not given)	20.6µM*	18.9%	-2.2%	i	i	-4.3%
COc1ccc(C(=O)N(C)c2ccccc2C(=O)NCCc2ccccc2)cc1	5.8µM*	-36.7%	-6.4%	2.91µM*	i	0.0%
CCOC(=O)/C(C#N)=C1/SC(CC)C(=O)N1c1ccc(Br)cc1 (stereo not given)	8.2µM*	5.1%	-19.9%	i	i	-9.8%
COc1cc(C(CCN2CCCCC2)c2c(OC)cc(OC)c3c(-c4ccccc4)cc(=O)oc23)cc(OC)c1OC (stereo not given)	?	?	-80.1%	?	25.1µM*	?
OC(COc1ccc(F)cc1Cl)CN1CCC(Cc2ccccc2)CC1 (stereo not given)	i	nt	15.8µM*	i	?	?
O=C(COc1cccc(F)c1)Nc1nc(-c2ccccn2)cs1	?	nt	-11.2%	?	?	-9.7%
CCOC(=O)C1=C(CN2CCN(c3cc(C)ccc3C)CC2)NC(=O)NC1c1ccccc1 (stereo not given)	?	?	-66.0%	?	?	?
COc1ccc(OC)c2sc(N(CCN(C)C)C(=O)/C=C/c3cccs3)nc12	?	?	15.8µM*	?	nt	?
OC1(c2cccnc2)CCN(Cc2ccc3c(c2)CN(Cc2ccsc2)CCO3)CC1	nt	nt	nt	nt	i	nt
COc1ccc(C(CCNCc2ccc(OC(C)C)cc2)c2ccccc2OC)cc1 (stereo not given)	23.1µM*	nt	11.2µM*	?	14.1µM*	14.1µM*
COc1ccc(CNC(=S)NCc2ccc(OC(C)C)cc2)cc1	i	-9.3%	17.8µM*	i	i	-17.5%
CCOC(=O)C1CCCN(C(=O)Cn2nc(CC)n3c(cc4occc43)c2=O)C1 (stereo not given)	i	-5.3%	-17.3%	i	i	?
Cc1cc(CCCOc2c(C)cc(-c3noc(C(F)(F)F)n3)cc2C)on1	nt	-10.0%	nt	nt	i	nt
CC1CCC2C(=O)N(c3ccc(Cc4ccncc4)cc3)C(=O)C2C1 (stereo not given)	10.3µM*	-17.5%	-31.4%	4.61µM*	i	?
SMILES	KB-V1 MDR tox	ATXN2 expr inh	HepG2 tox	KB-3-1 cytotox	ATXN viability	TGFb SMAD3 inh
CCc1ccccc1NC(=O)C1(S(=O)(=O)c2ccc(Cl)cc2)CC1	i	0.0%	3.8%	i	i	-11.7%
CCN1CCN(c2cc(C)c3cc(NC(=O)c4ccc(OC)c(OC)c4)ccc3n2)CC1	4.11µM*!	-8.0%	-30.8%	3.66µM*!	?	74.5%
CC1CCc2nc(NC(=O)Nc3ccc4c(c3)OCO4)sc2C1 (stereo not given)	i	62.0%	5.3%	13µM*	i	-7.4%
CCOc1ccccc1CNC(=O)c1cc2c(=O)n(Cc3ccccc3)ccc2nc1C	i	?	-24.1%	i	i	?
CCc1ccccc1NC(=O)Cn1cc(C(=O)c2ccc(Cl)cc2)c(=O)c2ccc(C)nc21	i	4.0%	-17.2%	i	i	-8.6%
CCOc1cc(-c2nc(-c3ccccc3)c(-c3cc([N+](=O)[O-])ccc3C)[nH]2)ccc1O	18.4µM*	-25.6%	-11.7%	i	?	?
CCCCN(CCCNC(=O)c1cc(Nc2cccc(SC)c2)nc2ccccc12)Cc1ccccc1	nt	nt	12.6µM*	nt	nt	15.8µM*
O=C(Nc1ccccc1)N1CCN(C(=O)c2nsc3ccccc23)CC1	i	nt	-15.0%	i	nt	-24.4%
O=C(C=Cc1ccccc1)CC(c1ccccc1)N1CCOCC1 (stereo not given)	i	?	12.6µM*	?	nt	?
CCS(=O)(=O)c1ncc(Cl)c(C(=O)Nc2ccccc2OC)n1	?	?	-29.3%	2.59µM*	nt	3.55µM*
CCN(c1ccc(OC)cc1)S(=O)(=O)c1ccc2[nH]c3c(c2c1)CCCCC3	18.4µM*	?	-28.2%	8.2µM*	?	?
O=C(C[n+]1ccccc1Br)c1ccc(O)c(O)c1	i	nt	1.6%	?	nt	-3.9%
CC(=O)Nc1ccc(NS(=O)(=O)c2c(C(=O)N3CCCCCC3)c(C)n(C)c2C)cc1	i	1.5%	-13.7%	i	?	1.3%
Cc1cc(Cl)c(OCCCNCc2ccccc2)c(Br)c1	?	?	10µM*	?	?	?
O=c1/c(=C\c2ccc3c(c2)OCO3)sc2n1CCCN=2	13µM*	-1.7%	-43.2%	i	i	8.5%
Cc1oc(-c2ccc(Cl)cc2)nc1CN1CCCC(C(=O)NCCCN2CCOCC2)C1 (stereo not given)	18.4µM*	-22.5%	-20.4%	?	i	?
Clc1ccc(OCCCNCc2ccccc2)c(Br)c1	20.6µM*	?	-105.1%	i	nt	?
CCOC(=O)c1cnc2ccc(OCC)cc2c1NCc1ccccc1	1.84µM*	?	-39.2%	?	?	?
CCNC(=O)c1sc(=S)n(-c2ccc(C)cc2)c1N	?	3.2%	-12.2%	i	i	-1.4%
CCn1ncc(Cl)c1C(=O)NC(=S)Nc1ccccc1Br	16.4µM*	29.9%	-13.5%	?	i	-0.2%
